# D2 antag: HTS Assay for Allosteric Antagonists of the Human D2 Dopamine Receptor: Primary Screen for Antagonists; D(2) dopamine receptor (Homo sapiens), P14416; HEK293 TREx D2 cells, calcium flux, dopamine EC80; inhibition, % at 10 µM; 340,000 tested, 2% active; AID 485344, 2010; in the data active means inhibition above about 30%; inactive means below that, where a call was filed
# Target sequence (P14416 whole entry, looked up): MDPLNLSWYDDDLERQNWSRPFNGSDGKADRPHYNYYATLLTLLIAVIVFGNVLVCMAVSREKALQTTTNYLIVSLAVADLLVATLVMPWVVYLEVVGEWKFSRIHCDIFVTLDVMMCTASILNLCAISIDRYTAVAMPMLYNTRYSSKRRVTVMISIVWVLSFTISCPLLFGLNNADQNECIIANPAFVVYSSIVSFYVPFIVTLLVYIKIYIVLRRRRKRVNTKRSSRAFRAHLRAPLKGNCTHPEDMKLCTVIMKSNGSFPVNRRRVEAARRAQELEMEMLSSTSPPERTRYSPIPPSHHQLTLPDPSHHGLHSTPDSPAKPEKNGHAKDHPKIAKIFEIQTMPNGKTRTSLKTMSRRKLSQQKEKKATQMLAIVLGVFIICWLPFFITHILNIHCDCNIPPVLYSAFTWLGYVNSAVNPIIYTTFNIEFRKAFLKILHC
#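 Inhibition of EC80 dopamine-driven calcium flux, recorded kinetically, defines activity here; cells are a tetracycline-induced HEK293 T-REx line expressing force-coupled D2.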
# D2 PAM-1: Beta-Arrestin HTS for Positive Allosteric Modulators of the Human D2 Dopamine Receptor: Potentiators | AID 624464, 2012 | potentiation, % (test concentration not listed) | 360,000 tested, 0.23% active | DiscoveRx D2 beta-arrestin cells, luminescence, 90 min; 100% = 57 uM dopamine signal | D(2) dopamine receptor (Homo sapiens), P14416; in the data active means potentiation above about 50%; inconclusive means mostly about 30% to 49%
#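 PathHunter beta-arrestin assay in DiscoveRx D2 cells. Compounds were added with an EC20 of dopamine (50 nM final) for 90 min at 37 deg C. Luminescence was read 1 h after detection reagent, with 57 uM dopamine as the EC100 control.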
# D2 PAM-2: HTS Assay for Positive Allosteric Modulators of the Human D2 Dopamine Receptor: Primary Screen for Potentiators. HEK293 T-REx D2, calcium flux, EC20 dopamine potentiation. potentiation, % at 10 µM. 340,000 tested, 0.34% active. AID 485347, 2010;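 active means potentiation over 3 SD above the plate norm, cut at about 30% in these data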
#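 Potentiation of an EC20 dopamine calcium response measured kinetically over 180 s, after a preceding 180 s compound-only read flagging agonists. Cells: inducible Hek293 Trex D2 line, 4000/well, cultured overnight at 30 C before dye loading.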
# D2 ag-1: HTS Assay for Allosteric Agonists of the Human D2 Dopamine Receptor: Primary Screen for Agonists | 340,000 tested, 0.53% active | activation, % at 2 µM | D(2) dopamine receptor (Homo sapiens), P14416 | HEK293 T-REx D2 cells, calcium flux agonist mode;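 active means activation over 3 SD above normal in the single-dose calcium agonist read, cut at about 30% in these data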
#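 Calcium-flux readout, 1 cycle/sec over 180 s following compound pin transfer, in inducible HEK293 Trex D2 cells (force-coupled); dopamine controls included. Positive calcium responses during this window marked compounds as potential agonists.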
# D2 ag-2: Beta-Arrestin HTS for Positive Allosteric Modulators of the Human D2 Dopamine Receptor: Agonists. 360,000 tested, 0.084% active. D(2) dopamine receptor (Homo sapiens), P14416. activation, % (concentration not given with the values). DiscoveRx PathHunter D2 beta-arrestin, luminescence, 90 min; 100% = 57 uM dopamine signal; in the data active means activation above about 40%; inconclusive means between about 15% and that limit
#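 Agonist mode: compounds alone added to overnight-plated D2 PathHunter cells for 90 min at 37 C, with 57 uM final dopamine (EC100) defining full response. Beta-arrestin recruitment detected by chemiluminescent reagent, read after 1 h at ambient temperature.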
# A number is an active result; 0 = inactive; ? = inconclusive; - = not tested or not shown. Sampled rows, rich in hits. Any-hit rate of the full collection: about 2.4%.
SMILES,D2 antag,D2 PAM-1,D2 PAM-2,D2 ag-1,D2 ag-2
S=C(Nc1cccc(Cl)c1)N1CCN(c2ccccn2)CC1,0,0,0,0,0
COCCCNC(=O)c1cc2c(=O)n3cccc(C)c3nc2n(C(C)C)c1=N,34,0,0,0,0
Cc1oc2c(CN3CCC(C)CC3)c(O)ccc2c(=O)c1-c1ccccc1,44.5,0,0,0,0
O=C1CN(C(=O)COc2ccc(Cl)cc2Cl)c2ccccc2N1,30.2,0,0,0,0
O=S(=O)(NCCc1ccc(F)cc1)c1cc(C(F)(F)F)ccc1Br,-,-,-,-,0
COc1cccc2cc(C(=O)NCc3ccc(Cl)cc3)c(=N)oc12,105.9,0,0,0,0
C/C(=N\Nc1ccc(Cl)c(C(=O)O)c1)c1ccc(Br)s1,47,0,0,0,0
CC(=O)Nc1ccc(NC(=O)COC(=O)c2ccccc2SCC(=O)N2CCCC2)cc1,0,0,0,0,0
CCOC(=O)c1c(C)nn(-c2ccc(NC(=O)/C=C/C(=O)O)cc2)c1C,0,0,0,0,0
Cc1nonc1OCCN1CCN(c2ccccc2[N+](=O)[O-])CC1,53.4,0,0,0,0
CCCSc1nc2c(cnn2-c2ccccc2)c(=O)[nH]1,0,0,41,0,0
Cc1ccc(C2=NN(CC(=O)NCCCN(CC(C)C)CC(C)C)C(=O)CC2)cc1,-,-,0,0,-
Cc1cc(S(=O)(=O)Nc2ccc3c(c2)n(C)c(=O)n3C)ccc1F,0,0,106,0,0
COc1cc(/C=C/C(=O)OCC(=O)N2CC(C)OC(C)C2)ccc1OCC#N (stereo unspecified),-,0,-,-,0
CCOc1ccc(C(=O)NCCC2=CCCCC2)cc1OCC,38,0,0,0,0
COc1ccc(Cl)cc1NC(=O)CN(C)C(=O)c1cc2c(s1)CCCC2,46.4,0,0,0,0
COc1ccccc1C(=O)NCCC(=O)N(C)CC(=O)Nc1c(Cl)cccc1Cl,0,0,0,0,0
O=C1c2cccc([N+](=O)[O-])c2C(=O)N1CCO,0,0,39.7,0,0
COc1ccc(/C=N/NC(=O)COc2cccc3ccccc23)c(C(=O)O)c1OC,0,0,40.4,0,0
Cc1ccc(NC2=C(Cl)C(=O)OC2NC(=O)c2ccccc2)cc1 (stereo unspecified),55,0,0,0,0
NC(=O)COc1ncn(-c2ccccc2)n1,0,0,0,0,0
COc1cccc(-n2sc3c(c2=S)-c2cc(OC)ccc2NC3(C)C)c1,0,0,0,0,0
CC1CC(=O)Nc2ccccc2N1C(=O)COc1ccc2ccccc2c1 (stereo unspecified),-,0,-,-,0
Fc1ccc(N2CCN(Cc3cnc(Cl)s3)CC2)cc1,0,0,0,39,0
Cc1noc(/C=C/N(C)C)c1S(=O)(=O)N1CCC(C(=O)NC(C)(C)C)CC1,31.5,0,0,0,0
SMILES,D2 antag,D2 PAM-1,D2 PAM-2,D2 ag-1,D2 ag-2
CC(C)Oc1ccc(S(=O)(=O)N2CCOCC2)cc1NC(=O)Cc1c(F)cccc1Cl,31,0,0,0,0
COc1cc(NC(=S)NC(=O)CCc2ccccc2)cc(OC)c1,0,61.7,0,0,0
CCOC(=O)c1c(-c2cccc([N+](=O)[O-])c2)csc1NC(=O)C1CC1,0,55,0,0,0
O=C(CC1SC(=NCC2CCCO2)NC1=O)Nc1cc([N+](=O)[O-])ccc1Cl (stereo unspecified),0,0,0,0,0
CCOc1ccc(OCC)c(NC(=O)CSc2nnnn2CC)c1,0,0,32,0,0
CCCc1ccc(OCc2ccc(C(=O)N3CCSCC3)o2)cc1,38.6,0,0,0,0

# From PubChem
